Data as given in PubChem BioAssay AID1159580 (chemical genetic matrix, 2015).
“And” between values parts separate entries of the source, which are not always exact repeats. Equal entries are not always repeated. Hit rate of the full screen: of about 5,500 compounds, about 2,000 (36%) were called active. Another 18% or so got no clear call; they are omitted. Rule as the data show it: active = normalized growth mostly below about 0.91 (no sharp cut-off); inconclusive = no clear call, values can overlap the other calls; inactive = mostly above about 0.92. Some of the results follow.

Experiment: chemical genetic growth profiling, strain panel (AID 1159580);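 also: tested at 20 µM; growth read once vehicle control cultures reached saturation at 30 °C; 1 = growth at the plate median or of vehicle wells; lower values mean less growth of the strain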
Settings: S. cerevisiae deletion strains, growth OD

Measured: normalized growth

NC(=O)N/N=C\c1ccc([N+](=O)[O-])o1
inactive: locus YAL021C, strain ccr4, stronger effect = lower value 0.987 | locus YAL026C, strain drs2, stronger effect = lower value 0.988 | locus YAL030W, strain snc1, stronger effect = lower value 1 | locus YBL061C, strain skt5, stronger effect = lower value 0.997 | locus YBR009C, strain hhf1, stronger effect = lower value 0.978 | locus YBR021W, strain FUR4, stronger effect = lower value 1.02 | locus YBR023C, strain chs3, stronger effect = lower value 0.996 | locus YBR171W, strain sec66, stronger effect = lower value 1.01 | locus YBR229C, strain ROT2, stronger effect = lower value 0.997 | locus YBR231C, strain swc5, stronger effect = lower value 0.993 | locus YBR279W, strain paf1, stronger effect = lower value 0.995 | locus YCL011C, strain gbp2, stronger effect = lower value 0.986 | locus YCL016C, strain dcc1, stronger effect = lower value 0.992 | locus YCL029C, strain bik1, stronger effect = lower value 0.99 | locus YCL061C, strain MRC1, stronger effect = lower value 1.01 | locus YCL069W, strain vba3, stronger effect = lower value 1 | locus YCR088W, strain abp1, stronger effect = lower value 0.972 | locus YDL005C, strain med2, stronger effect = lower value 0.989 | locus YDL035C, strain GPR1, stronger effect = lower value 1.01 | locus YDL040C, strain nat1, stronger effect = lower value 0.995 | locus YDL074C, strain BRE1, stronger effect = lower value 1.08 | locus YDL101C, strain DUN1, stronger effect = lower value 0.993 | locus YDL134C, strain PPH21, stronger effect = lower value 1 | locus YDL185W, strain tfp1, stronger effect = lower value 0.963 | locus YDL192W, strain arf1, stronger effect = lower value 0.99 | locus YDR001C, strain nth1, stronger effect = lower value 0.991 | locus YDR069C, strain doa4, stronger effect = lower value 0.975 | locus YDR101C, strain arx1, stronger effect = lower value 0.977 | locus YDR137W, strain rgp1, stronger effect = lower value 1.04 | locus YDR159W, strain sac3, stronger effect = lower value 0.993 | locus YDR162C, strain NBP2, stronger effect = lower value 1.01 | locus YDR195W, strain ref2 0.967 | locus YDR297W, strain sur2, stronger effect = lower value 0.991 | locus YDR318W, strain mcm21, stronger effect = lower value 0.983 | locus YDR334W, strain swr1, stronger effect = lower value 0.992 | locus YDR335W, strain msn5, stronger effect = lower value 0.999 | locus YDR388W, stronger effect = lower value 0.984 | locus YDR392W, strain spt3, stronger effect = lower value 0.925 | locus YDR502C, strain sam2, stronger effect = lower value 0.978 | locus YEL003W, strain gim4, stronger effect = lower value 1 | locus YEL037C, strain rad23, stronger effect = lower value 1 | locus YEL061C, strain CIN8 (second series), stronger effect = lower value 1 | locus YEL061C, strain CIN8, stronger effect = lower value 1.02 | locus YER015W, strain faa2, stronger effect = lower value 0.962 | locus YER016W, strain bim1, stronger effect = lower value 0.968 | locus YER110C, stronger effect = lower value 0.966 | locus YER111C, strain swi4, stronger effect = lower value 1.01 | locus YER155C, strain BEM2 (second series), stronger effect = lower value 0.962 | locus YER155C, strain BEM2, stronger effect = lower value 0.994 | locus YER167W, strain BCK2, stronger effect = lower value 1 | locus YFR010W, strain ubp6, stronger effect = lower value 0.985 | locus YGL078C, strain dbp3, stronger effect = lower value 0.995 | locus YGL086W, strain mad1, stronger effect = lower value 0.971 | locus YGL167C, strain pmr1, stronger effect = lower value 0.994 | locus YGL173C, strain kem1, stronger effect = lower value 1.01 | locus YGL227W, strain vid30, stronger effect = lower value 1.01 | locus YGL240W, strain doc1, stronger effect = lower value 0.952 | locus YGL248W, strain PDE1, stronger effect = lower value 0.999 | locus YGL253W, strain hxk2, stronger effect = lower value 1.01 | locus YGR135W, strain pre9, stronger effect = lower value 0.989 | locus YGR229C, strain SMI1, stronger effect = lower value 1.07 | locus YGR252W, strain gcn5, stronger effect = lower value 0.951 | locus YHR013C, strain ard1, stronger effect = lower value 1.01 | locus YHR027C, strain rpn1, stronger effect = lower value 0.988 | locus YHR030C, strain SLT2, stronger effect = lower value 0.992 and 0.97 | locus YHR079C, strain IRE1 (second series), stronger effect = lower value 0.978 | locus YHR079C, strain IRE1, stronger effect = lower value 0.96 | locus YHR094C, strain hxt1, stronger effect = lower value 0.982 | locus YHR129C, strain ARP1, stronger effect = lower value 0.999 | locus YHR142W, strain chs7, stronger effect = lower value 1.02 | locus YHR200W, strain rpn10, stronger effect = lower value 0.989 | locus YIL066C, strain RNR3, stronger effect = lower value 1.01 | locus YIL073C, strain SPO22, stronger effect = lower value 0.975 | locus YIL125W, strain kgd1, stronger effect = lower value 0.983 | locus YIR030C, strain dcg1, stronger effect = lower value 0.989 | locus YJL092W, strain hpr5, stronger effect = lower value 0.997 | locus YJL095W, strain BCK1 (second series), stronger effect = lower value 0.992 | locus YJL095W, strain BCK1, stronger effect = lower value 0.985 and 0.968 | locus YJL115W, strain asf1, stronger effect = lower value 1.02 | locus YJL129C, strain trk1, stronger effect = lower value 1.05 | locus YJL134W, strain LCB3, stronger effect = lower value 1 | locus YJL154C, strain vps35, stronger effect = lower value 0.992 | locus YJL164C, strain tpk1, stronger effect = lower value 0.966 | locus YJL166W, strain qcr8, stronger effect = lower value 0.984 | locus YJL168C, strain set2, stronger effect = lower value 0.979 | locus YJL187C, strain SWE1 (second series), stronger effect = lower value 0.998 | locus YJL187C, strain SWE1, stronger effect = lower value 0.996 | locus YJR043C, strain POL32, stronger effect = lower value 0.977
